{"source": "PubChem BioAssay AID1347146", "about": "(National Center for Advancing Translational Sciences (NCATS), 2019)", "note": "Results filed as inconclusive are left out. Unmarked numbers belong to inactive results. Active and inactive are the calls of the source. The call rests on the fitted dose curve; in most records, active means well fitted inhibition curve with a large enough effect; inconclusive means small, poorly fitted or top-dose-only effect; inactive means no such curve, though single readings can be large or run the other way. Potency means the concentration at half of the fitted maximal effect."}
{"biological_target": "Nicotinamide N-methyltransferase (Homo sapiens) (UniProt P40261)", "sequence (P40261 whole entry, looked up)": "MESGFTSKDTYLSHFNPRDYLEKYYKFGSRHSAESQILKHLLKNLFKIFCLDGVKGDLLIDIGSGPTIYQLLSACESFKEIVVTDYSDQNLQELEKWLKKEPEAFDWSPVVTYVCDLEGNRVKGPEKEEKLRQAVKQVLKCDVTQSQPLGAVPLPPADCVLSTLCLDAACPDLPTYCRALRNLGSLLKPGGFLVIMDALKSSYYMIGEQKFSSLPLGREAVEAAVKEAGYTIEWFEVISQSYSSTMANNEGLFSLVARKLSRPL", "test": "qHTS Assay for Inhibitors of N-terminal methyltransferase 1 (NTMT1): NNMT MTaseGlo counterscreen assay;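 on activity change, negative = inhibition: plate controls were DMSO without inhibitor for no effect and no-enzyme control for full effect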", "details": "NNMT enzyme, MTase-Glo luminescence counterscreen; series mostly up to 57.1 µM; activity change, negative = inhibition: at the top concentration", "procedure,_shortened": "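Luminescent MTase-Glo read-out of SAH from nicotinamide methylation: 1 µM nicotinamide, 100 µM SAM, 125 nM NNMT, 30 min RT after ~15 min compound preincubation. Values normalized to no-enzyme/DMSO controls, Hill-fitted.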"}
{"smiles": "COc1cc2nc(N3CCCN(C)CC3)nc(NC3CCNCC3)c2cc1OC", "activity change, negative = inhibition": "-5.53%"}
{"smiles": "CC(C)NC[C@H](O)c1ccc(O)c(O)c1", "Potency": "inactive"}
{"smiles": "Cc1cc2c(cc1Cl)N(C(=O)Nc1ccc(Oc3cccnc3C)nc1)CC2", "activity change, negative = inhibition": "-5.64%"}
{"smiles": "Nc1ncnc2c1ncn2[C@@H]1O[C@H](CO)[C@@H](O)[C@H]1O", "Potency": "inactive"}
{"smiles": "O=c1[nH]c(=S)[nH]c(-c2ccccc2)c1Cc1c(O)ccc2ccccc12", "activity change, negative = inhibition": "95.8%"}
{"smiles": "Clc1nccc2c1ccc1ccccc12", "activity change, negative = inhibition": "-13.2%"}
{"smiles": "Nc1ncnc2c1ncn2[C@@H]1O[C@H](C(=O)N2CCN(CC(=O)Nc3cccc4c3CNC4=O)CC2)[C@@H](O)[C@H]1O", "activity change, negative = inhibition": "-19.9%"}
{"smiles": "CN(C)CCCc1cc(C(=O)Nc2ccc(-c3ccncc3)cc2)ccc1O", "activity change, negative = inhibition": "-9.81%"}
{"smiles": "N[C@@H](Cc1c[nH]c2ccc(O)cc12)C(=O)O", "Potency": "inactive"}
{"smiles": "S=C(S)N1CCCC1", "Potency": "25.1 µM (active)"}
{"smiles": "CC[N+](CC)(CC)CCOc1cccc(OCC[N+](CC)(CC)CC)c1OCC[N+](CC)(CC)CC", "activity change, negative = inhibition": "-11.5%"}
{"smiles": "C[C@]12C[C@H](O)[C@H]3[C@@H](CCC4=CC(=O)CC[C@@]43C)[C@@H]1CC[C@@H]2C(=O)CO", "activity change, negative = inhibition": "-13.2%"}
{"smiles": "O=C1Cc2c([nH]c3ccc(Br)cc23)-c2ccccc2N1", "activity change, negative = inhibition": "-5.93%"}
{"smiles": "CC(C)NCC(O)c1ccc(O)c(O)c1", "note": "(stereo unspecified)", "activity change, negative = inhibition": "-11.3%"}
{"smiles": "COC(=O)[C@H]1[C@H]2C[C@H]3c4[nH]c5ccccc5c4CCN3C[C@H]2CC[C@@H]1O", "activity change, negative = inhibition": "-21%"}
{"smiles": "NC[C@@H]1O[C@H](c2ccccc2)Cc2c1ccc(O)c2O", "activity change, negative = inhibition": "-10.6%"}
{"smiles": "NCCc1ccc(O)c(O)c1", "activity change, negative = inhibition": "-6.57%"}
{"smiles": "C=CCN1CCc2cc(O)c(O)cc2[C@H](c2ccccc2)C1", "activity change, negative = inhibition": "46.9%"}
{"smiles": "Cc1nnc(SCC2=C(C(=O)O)N3C(=O)[C@@H](NC(=O)Cn4cnnn4)[C@H]3SC2)s1", "activity change, negative = inhibition": "-9.85%"}
{"smiles": "Cc1cc(C)c(/C=C2\\C(=O)Nc3ccccc32)[nH]1", "activity change, negative = inhibition": "-16.7%"}
{"smiles": "OCCN1CCN(CC/C=C2/c3ccccc3Sc3ccc(C(F)(F)F)cc32)CC1", "activity change, negative = inhibition": "-10.3%"}
{"smiles": "CC(=O)c1ccc2c(c1)N(CCCN(C)C)c1ccccc1S2", "activity change, negative = inhibition": "-29%"}
{"smiles": "COc1cc2c(NC3CCN(C(C)C)CC3)nc(N3CCC(F)(F)CC3)nc2cc1OCCCN1CCCCC1", "activity change, negative = inhibition": "-5.35%"}
{"smiles": "CN(C)CCCN1c2ccccc2Sc2ccc(Cl)cc21", "activity change, negative = inhibition": "-18.9%"}
{"smiles": "NCC(O)C1CCCCCCC1", "note": "(stereo unspecified)", "activity change, negative = inhibition": "-15.3%"}
{"smiles": "O=C1NC(=O)C(c2ccccc2[N+](=O)[O-])=C1Nc1ccc(O)c(Cl)c1", "activity change, negative = inhibition": "-29.5%"}
{"smiles": "O=c1ccc2ccc(O)c(O)c2o1", "activity change, negative = inhibition": "-8.78%"}
{"smiles": "OC[C@H]1O[C@@H](n2cnc3cncnc32)[C@H](O)[C@@H]1O", "Potency": "11.2 µM (active)"}
{"smiles": "CSc1nc(N)c2ncn([C@@H]3O[C@H](COP(=O)(O)OP(=O)(O)OP(=O)(O)O)[C@@H](O)[C@H]3O)c2n1", "activity change, negative = inhibition": "-12.5%"}
{"smiles": "COc1cc2nc(N3CCOCC3)nc(NC(C)C)c2cc1OC", "activity change, negative = inhibition": "-19.8%"}
{"smiles": "CN1CCN(CCCN2c3ccccc3Sc3ccc(Cl)cc32)CC1", "activity change, negative = inhibition": "-16.6%"}
{"smiles": "CCCCC#Cc1nc(NC)c2ncn([C@@H]3O[C@H](CO)[C@@H](O)[C@H]3O)c2n1", "activity change, negative = inhibition": "-8.74%"}
{"smiles": "Cc1cc2nc3c(=O)[nH]c(=O)nc-3n(C[C@H](O)[C@H](O)[C@H](O)COP(=O)(O)OP(=O)(O)OC[C@H]3O[C@@H](n4cnc5c(N)ncnc54)[C@H](O)[C@H]3O)c2cc1C", "activity change, negative = inhibition": "162% [at 28.5 µM]"}
{"smiles": "Oc1ccc(C2CNCc3sccc32)cc1O", "note": "(stereo unspecified)", "Potency": "35.5 µM (active)"}
{"smiles": "COc1cc2c(NC3CCN(C)CC3)nc(N3CCCCC3)nc2cc1OCCCN(C)C", "activity change, negative = inhibition": "-16.6%"}
{"smiles": "Cc1ccc(S(=O)(=O)/C=C/C#N)cc1", "Potency": "15.8 µM (active)"}
